# Compounds with a hit are over-represented: about 8% of the library has one in this group of screens.
# HCV inhibitor: HCV inhibition | Huh7.5.1 HCVcc-Cre infection, luciferase reporter, 44 h | Potency, µM (series often up to 41.8 µM), for the others: top-dose activity change, negative = inhibition, usual class: inhibitors | 3.4% of 340,000 active | AID 651820; active = well fitted inhibition curve with a large enough effect; inconclusive = small, poorly fitted or top-dose-only effect, or another doubt; inactive = no such curve, though single readings can be large or run the other way; also: potency is read from the fitted curve at half-maximal effect; % is scaled to controls: 0 for no effect and ±100 for the full control effect
#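 Whole-lifecycle infectious HCVcc-Cre system; cells 1,000/well, compound then virus (~0.5 moi) added 4 h after plating, 44 h culture. Luciferase read 15 sec following 15 min substrate incubation, room temp.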
# FMDV inh: antivirals against foot and mouth disease virus. FMDV antiviral cell-based qHTS. Potency, µM (top dose mostly 57.9 µM), for inactives: at the top dose activity change, negative = inhibition, hits mostly inhibitors. 1.2% of 410,000 active. AID 1159524; calls by dose curve; tested in HEK293T cells; also: read-out not given here; potency is read from the fitted curve at half-maximal effect; % is scaled to controls: 0 for no effect and ±100 for the full control effect; nearly all actives have a fitted effect of over 45% in size
# HCMV antiviral: inhibitors of human cytomegalovirus; HFF cells, HCMV-luciferase reporter, 72 h; hits give low values; activity change, negative = inhibition, % at 57.5 µM; 4.5% of 410,000 active; AID 1259415; in the data active = activity change below about -60%; inconclusive = no clear call, values can overlap the other calls; inactive = above about -39%; also: % is scaled to controls: 0 for no effect and ±100 for the full control effect
#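 Compounds were evaluated in HFFs infected with an HCMV luciferase reporter virus (MOI 1 PFU/cell). Luciferase in lysates collected 72 h post infection served as the replication measure.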
# SARS PLpro yeast: SARS-CoV PLP inhibition in yeast; AID 485353; S. cerevisiae expressing SARS-CoV PLpro, growth rescue; 0.19% of 330,000 active; Potency, µM (doses to about 32.9 µM), for inactives: at the top dose activity, positive = growth rescue, most hits filed as activators; calls by dose curve; also: potency is read from the fitted curve at half-maximal effect; 0% is about no effect; nearly all actives have a fitted effect of over 55% in size
# LASV entry inh: Lassa virus entry inhibition; Lassa virus pseudotype entry inhibition, cell reporter; Potency, µM (highest dose often 37.9 µM), for the others: at the top dose activity change, negative = inhibition, actives largely listed as inhibitors; 1.2% of 300,000 active; AID 540256; calls by dose curve; tested in HEK293 cells; also: potency is read from the fitted curve at half-maximal effect; % is scaled to controls: 0 for no effect and ±100 for the full control effect; nearly all actives have a fitted effect of over 50% in size
# MARV entry inh: inhibitors of Marburg virus binding or cell entry. AID 540276. Marburg virus pseudotyped entry inhibition, cell reporter. 1.8% of 300,000 active. Potency, µM (titrated, usually from 37.8 µM), inactives show top-dose activity change, negative = inhibition, hits mostly inhibitors; calls by dose curve; tested in HEK293 cells; also: potency is read from the fitted curve at half-maximal effect; % is scaled to controls: 0 for no effect and ±100 for the full control effect
# The depositor's hits bear a star; u = inconclusive; x = no result shown; [ ] = another dose, or the depositor's remark.
SMILES,HCV inhibitor,FMDV inh,HCMV antiviral,SARS PLpro yeast,LASV entry inh,MARV entry inh
CC(=O)NCC(=O)NCC1Cc2cc(C)cc(-c3ccccn3)c2O1 (stereo unspecified),x,-5%,x,x,x,x
Cc1ccc(NS(=O)(=O)c2ccc3nc(-c4ccccc4)[nH]c3c2)cc1Cl,x,52%,-10,x,u,16%[46.1 µM]
C/C(=N\NC(=O)c1ccccc1OCCOc1ccccc1)c1ccccc1F,u,-21%,10,1%,u,11µM*
CCc1nc2ccccc2c(C(=O)NCc2ccccc2)c1C,-15%,-7%,-68*,0%,7%,-4%
CCOCc1c(C(=O)Nc2cc(OCC)c(N3CCOCC3)cc2OCC)oc2ccccc12,4%,u,74,-5%,-7%,2%[46.1 µM]
COc1cc2c(NCCCCCCO[N+](=O)[O-])ncnc2c(OC)c1OC,x,x,-25,x,x,x
CCn1c(=O)c2cc(C(=O)Nc3cc(OC)c(OC)c(OC)c3)sc2c2ccccc21,x,u,-9,x,9%[46.1 µM],-5%[46.1 µM]
NC(=S)N/N=C/c1ccc(-n2nncc2-c2ccc(Cl)cc2)cc1,13µM*,-28%,x,10µM*,11µM*,u
COC(=O)c1ccc(COc2cccn3c(N(C)C(=O)CCC4CCCC4)c(C)nc23)cc1,x,35µM*,-33,x,x,x
COCCn1c(=NC(=O)c2cc(-c3cccs3)nc3ccccc23)sc2cc(S(N)(=O)=O)ccc21,10µM*,-16%,42,5%,u,9.2µM*
O=C(NCc1ccc(F)cc1)c1ccc2c(Cl)c3c(nc2c1)CCCC3,x,-19%,-73*,x,-1%[46.1 µM],u
CN(C)c1cccc(CNc2nccc3[nH]c(-c4ccc(F)c(F)c4)nc23)c1,x,x,0,x,x,x
COc1cccc(NC(=O)CCCOc2cc(=O)n(C)c3ccccc23)c1,3%,14%,253,2%,-7%,-16%
C/C=C/c1ccc(OCCCNC2CCCC2)c(OC)c1,0.89µM*,0%,1,-4%,u,u
O=[N+]([O-])c1cnccc1Nc1ccccc1,2%,-13%,-13,6%,10%,-1%
CN(C)CCCn1c(SCC(=O)N2c3ccccc3Sc3ccccc32)nc2ccccc2c1=O,13µM*,u,-99*,-4%,u,u
O=C1c2oc3ccccc3c(=O)c2C(c2ccccc2F)N1Cc1ccc2c(c1)OCO2 (stereo unspecified),x,35%,20,x,12%[46.1 µM],21%[46.1 µM]
CC(=O)c1cnn(-c2ccccc2)c1C,8%,11%,-24,-1%,-6%,u
CCOC(=O)N1CCN(C(=O)/C=C/c2ccc(OC)cc2)CC1,11%,0%,-33,0%,x,x
COc1ccc(-c2[nH]c(-c3cc(OC)c4c(c3)OCO4)nc2-c2ccccc2)cc1,u,-3%,-71*,-8%,u,u
COc1ccc(NS(=O)(=O)c2ccc(N3CCOCC3)c(NC(=O)c3ccco3)c2)cc1,-27%,65%,-22,0%,u,-8%[46.1 µM]
C=CCc1ccc(OCCCOc2ccc(C(=O)O)cc2)c(OC)c1,10%,22%,-7,0%,-6%,3%[46.1 µM]
Cc1ccc(NC(=O)Nc2nnc(SCC(=O)N3CCCCC3)s2)cc1,x,20%,-87*,x,-3%[46.1 µM],x
CCC(C)c1ccc(NC(=O)C2CCN(c3ccc(C(F)(F)F)cn3)CC2)cc1 (stereo unspecified),-13%,u,-60*,10%,-5%,-11%
O=[N+]([O-])c1ccc(Sc2nccn2Cc2ccccc2)cc1,1%,x,-77*,-3%,-16%,3%
O=C(N/N=C/c1cc(O)ccc1[N+](=O)[O-])c1ccc2c(c1)OCCO2,13%,u,31,9%,5µM*,u
Cc1cccc(C(C)C)c1NC(=O)c1c(-c2ccccc2)noc1C,14%,40%,-62*,u,x,x

# Screens (PubChem BioAssay)
